Test results taken from PubChem BioAssay (NCI).
Compounds without any hit were thinned out: in the full panel of roughly 83,000, 20% have a hit.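 A percent growth of 40 corresponds to 60% growth inhibition; 0 means no net growth; -100 means all cells died. Active threshold: below 10.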 Active and inactive are the calls of the source.

Columns and labels:
Experiment in all cases: NCI-60 one-dose screen, 48 h (100 = growth as untreated, 0 = no growth, -100 = all killed)
SK-MEL-2 melanoma = conditions: 10 µM unless noted
EKVX NSCLC = conditions: 10 µM unless noted
SN12C renal = conditions: 10 µM unless noted
UO-31 renal = conditions: 10 µM unless noted
TK-10 renal = conditions: 10 µM unless noted
ACHN renal = conditions: 10 µM unless noted
CAKI-1 renal = conditions: 10 µM
CCRF-CEM leukemia = conditions: 10 µM unless noted
RPMI-8226 leukemia = conditions: 10 µM unless noted
OVCAR-8 ovarian = conditions: 10 µM unless noted
OVCAR-5 ovarian = conditions: 10 µM unless noted
OVCAR-4 ovarian = conditions: 10 µM unless noted
SK-OV-3 ovarian = conditions: 10 µM unless noted
IGROV1 ovarian = conditions: 10 µM unless noted
OVCAR-3 ovarian = conditions: 10 µM unless noted
HS 578T breast = conditions: 10 µM unless noted
NCI/ADR-RES ovarian = conditions: 10 µM unless noted
MOLT-4 leukemia = conditions: 10 µM unless noted
SR leukemia = conditions: 10 µM unless noted
A498 renal = conditions: 10 µM unless noted

Measured: growth

CCOC(=O)C1=C(C)Nc2nnc(Nc3ccccc3)n2C1c1ccccc1 (stereo not given)
inactive: SK-MEL-2 melanoma 99.7% | EKVX NSCLC 69% | SN12C renal 30.5% | UO-31 renal 69.5% | TK-10 renal 81.8% | ACHN renal 14.7% | CAKI-1 renal 69% | CCRF-CEM leukemia 69.5% | RPMI-8226 leukemia 77% | OVCAR-8 ovarian 72.5% | OVCAR-5 ovarian 91.2% | OVCAR-4 ovarian 34.6% | SK-OV-3 ovarian 94.6% | IGROV1 ovarian 62.8% | HS 578T breast 75.8% | NCI/ADR-RES ovarian 70.8%
active: OVCAR-3 ovarian 5.94%

CCOc1ccc2nc(NC(=O)Nc3ccccc3C)sc2c1
inactive: SK-MEL-2 melanoma 48.5% | EKVX NSCLC 72% | SN12C renal 58.7% | UO-31 renal 66.3% | TK-10 renal 64.5% | ACHN renal 67% | CAKI-1 renal 60.9% | CCRF-CEM leukemia 47.7% | MOLT-4 leukemia 34.5% | SR leukemia 24.3% | OVCAR-8 ovarian 74.7% | OVCAR-5 ovarian 80.2% | OVCAR-4 ovarian 80.2% | SK-OV-3 ovarian 82.3% | IGROV1 ovarian 49.5% | OVCAR-3 ovarian 20.7% | HS 578T breast 50.5% | NCI/ADR-RES ovarian 22.8%

Cc1ccc(Nc2ncnc3c2c(C)nn3-c2ccc([N+](=O)[O-])cc2)cc1
inactive: SK-MEL-2 melanoma 107% | EKVX NSCLC 67.8% | SN12C renal 90% | UO-31 renal 91.3% | TK-10 renal 97.9% | ACHN renal 62.8% | CAKI-1 renal 63.6% | MOLT-4 leukemia 87.3% | SR leukemia 68.6% | OVCAR-8 ovarian 72.6% | OVCAR-5 ovarian 101% | OVCAR-4 ovarian 46% | SK-OV-3 ovarian 71.7% | IGROV1 ovarian 84.1% | OVCAR-3 ovarian 46.3% | HS 578T breast 68.6% | NCI/ADR-RES ovarian 80.4%

O=c1[nH]c(CNc2ccc(NCc3c(-c4ccccc4)no[n+]3[O-])cc2)nc2c1cnn2-c1ccccc1
inactive: SK-MEL-2 melanoma 77.2% | EKVX NSCLC 51.3% | SN12C renal 78.9% | UO-31 renal 55.9% | TK-10 renal 102% | ACHN renal 70.4% | CAKI-1 renal 55.1% | MOLT-4 leukemia 44% | SR leukemia 45.7% | RPMI-8226 leukemia 61.9% | OVCAR-8 ovarian 79.4% | OVCAR-5 ovarian 109% | OVCAR-4 ovarian 64.3% | SK-OV-3 ovarian 102% | IGROV1 ovarian 73.5% | OVCAR-3 ovarian 94.4% | HS 578T breast 85.8% | NCI/ADR-RES ovarian 60.6%

C[C@H]1[C@H](C)CC[C@]2(COC(=O)c3cccnc3)CC[C@]3(C)C(=CC[C@@H]4[C@@]5(C)CCCNC(C)(C)[C@@H]5CC[C@]43C)[C@H]12
active: SR leukemia -8.33%
inactive: SK-MEL-2 melanoma 98.6% | EKVX NSCLC 89.7% | SN12C renal 67.6% | UO-31 renal 59.3% | TK-10 renal 79.9% | ACHN renal 75.7% | CAKI-1 renal 61.5% | MOLT-4 leukemia 44% | OVCAR-8 ovarian 86.2% | OVCAR-5 ovarian 90.9% | OVCAR-4 ovarian 70.5% | SK-OV-3 ovarian 92.5% | IGROV1 ovarian 65% | OVCAR-3 ovarian 68.4% | HS 578T breast 78.8% | NCI/ADR-RES ovarian 88.5%

COc1ccc2c(c1)c(-c1nnc(N)nc1-c1cn(C)c3ccccc13)cn2C
inactive: SK-MEL-2 melanoma 95.2% | EKVX NSCLC 92.7% | SN12C renal 93.2% | UO-31 renal 70.8% | TK-10 renal 94.1% | ACHN renal 94.5% | CAKI-1 renal 75.7% | CCRF-CEM leukemia 93.9% | MOLT-4 leukemia 94.4% | SR leukemia 84.7% | RPMI-8226 leukemia 105% | OVCAR-8 ovarian 103% | OVCAR-5 ovarian 86.5% | SK-OV-3 ovarian 102% | IGROV1 ovarian 95.1% | OVCAR-3 ovarian 96.8% | HS 578T breast 91.2% | NCI/ADR-RES ovarian 90.5%

CCOC(=O)C1=C(C)N=C2Sc3ccccc3N2C1c1ccccc1 (stereo not given)
inactive: SK-MEL-2 melanoma 89.7% | EKVX NSCLC 67.6% | SN12C renal 93.4% | UO-31 renal 64.7% | TK-10 renal 110% | ACHN renal 88% | CAKI-1 renal 65.6% | MOLT-4 leukemia 87.2% | SR leukemia 83.8% | RPMI-8226 leukemia 73.4% | OVCAR-8 ovarian 96.6% | OVCAR-5 ovarian 102% | OVCAR-4 ovarian 91.9% | SK-OV-3 ovarian 125% | IGROV1 ovarian 77.3% | OVCAR-3 ovarian 98.4% | HS 578T breast 93.5% | NCI/ADR-RES ovarian 82.3%

CN(c1ccc(F)cc1)S(=O)(=O)c1ccc(-c2cnc(C3CC3)o2)cc1
inactive: SK-MEL-2 melanoma 77.6% | EKVX NSCLC 46.9% | SN12C renal 37.3% | UO-31 renal 44.5% | TK-10 renal 91.9% | ACHN renal 43% | CAKI-1 renal 39% | CCRF-CEM leukemia 16.4% | MOLT-4 leukemia 25.6% | SR leukemia 20.1% | RPMI-8226 leukemia 14.1% | OVCAR-8 ovarian 38.8% | OVCAR-5 ovarian 49.5% | OVCAR-4 ovarian 70.4% | SK-OV-3 ovarian 72.1% | IGROV1 ovarian 27.5% | HS 578T breast 37.4%
active: OVCAR-3 ovarian 6.57% | NCI/ADR-RES ovarian 9.11%

COc1ccc(/C=C/C(=O)c2nnn(-c3ccc(C(=O)O)cc3)c2C)cc1OC
inactive: SK-MEL-2 melanoma 101% | EKVX NSCLC 93.9% | SN12C renal 92.2% | UO-31 renal 79.3% | TK-10 renal 113% | ACHN renal 91.4% | CAKI-1 renal 95.9% | MOLT-4 leukemia 97.7% | SR leukemia 95.4% | RPMI-8226 leukemia 99.4% | OVCAR-8 ovarian 102% | OVCAR-5 ovarian 97.8% | OVCAR-4 ovarian 107% | IGROV1 ovarian 96.1% | OVCAR-3 ovarian 117% | HS 578T breast 102% | NCI/ADR-RES ovarian 106%

C#CCOc1ccc(C(Nc2ccc(Cl)cc2)c2nnnn2C2CCCCC2)cc1 (stereo not given)
inactive: SK-MEL-2 melanoma 91.4% | EKVX NSCLC 53.9% | SN12C renal 85.9% | UO-31 renal 64.9% | TK-10 renal 95% | ACHN renal 96.2% | CAKI-1 renal 50.3% | CCRF-CEM leukemia 91% | MOLT-4 leukemia 72.5% | SR leukemia 81% | RPMI-8226 leukemia 76.9% | OVCAR-8 ovarian 93.5% | OVCAR-5 ovarian 85.5% | SK-OV-3 ovarian 98.2% | IGROV1 ovarian 84.3% | OVCAR-3 ovarian 101% | HS 578T breast 79.9% | NCI/ADR-RES ovarian 76.6%

COc1ccc(CCN2C(=O)/C(=C/c3nc(CO)cs3)SC2=S)cc1
inactive: SK-MEL-2 melanoma 96.9% | EKVX NSCLC 95.2% | SN12C renal 83.6% | UO-31 renal 34% | TK-10 renal 61.6% | ACHN renal 72.7% | CAKI-1 renal 63.4% | CCRF-CEM leukemia 67.6% | MOLT-4 leukemia 87.5% | SR leukemia 60.4% | RPMI-8226 leukemia 17.7% | OVCAR-8 ovarian 97.5% | OVCAR-5 ovarian 102% | OVCAR-4 ovarian 91.8% | SK-OV-3 ovarian 97.9% | IGROV1 ovarian 91.4% | OVCAR-3 ovarian 54.2% | HS 578T breast 106% | NCI/ADR-RES ovarian 95.7%

CCN1C/C(=N\S(=O)(=O)c2ccccc2)N(CC)C1=S
inactive: SK-MEL-2 melanoma 104% | EKVX NSCLC 99% | SN12C renal 98.1% | UO-31 renal 89.9% | TK-10 renal 100% | ACHN renal 102% | CAKI-1 renal 95.3% | MOLT-4 leukemia 101% | SR leukemia 101% | OVCAR-8 ovarian 99.7% | OVCAR-5 ovarian 103% | OVCAR-4 ovarian 106% | SK-OV-3 ovarian 118% | IGROV1 ovarian 107% | OVCAR-3 ovarian 119% | HS 578T breast 105% | NCI/ADR-RES ovarian 99.8%

CCNC(=O)Oc1ccc(/C(=C(/C)c2ccc(Cl)cc2)c2ccc(OCCN3CCCC3)cc2)cc1
inactive: SK-MEL-2 melanoma 104% | EKVX NSCLC 80.2% | SN12C renal 75.4% | UO-31 renal 65.8% | TK-10 renal 97.6% | ACHN renal 95% | CAKI-1 renal 85.7% | MOLT-4 leukemia 58.6% | SR leukemia 23.2% | OVCAR-8 ovarian 87.7% | OVCAR-5 ovarian 90.5% | OVCAR-4 ovarian 88.6% | SK-OV-3 ovarian 106% | IGROV1 ovarian 78.1% | OVCAR-3 ovarian 99.8% | HS 578T breast 92.8% | NCI/ADR-RES ovarian 78.7%

COc1c([C@@H](CC(C)C)OC(C)=O)ccc2c1C(=O)OCc1cc(C)cc(O)c1O2
inactive: SK-MEL-2 melanoma 22.2% | EKVX NSCLC 37.6% | SN12C renal 27.8% | UO-31 renal 32.3% | TK-10 renal 33.6% | ACHN renal 16.1% | A498 renal 61.5% | CCRF-CEM leukemia 31.4% | MOLT-4 leukemia 21.3% | SR leukemia 19.1% | RPMI-8226 leukemia 27.6% | OVCAR-8 ovarian 21.2% | OVCAR-5 ovarian 69.4% | OVCAR-4 ovarian 25.9% | SK-OV-3 ovarian 24.3% | IGROV1 ovarian 44% | OVCAR-3 ovarian 43% | HS 578T breast 45.9% | NCI/ADR-RES ovarian 12.6%

Cc1cc(Cl)cc(NS(=O)(=O)c2ccc(-c3cnc(C4CC4)o3)cc2)c1
active: OVCAR-3 ovarian -24.3%
inactive: SK-MEL-2 melanoma 78.1% | EKVX NSCLC 39.4% | SN12C renal 39.6% | UO-31 renal 43.8% | TK-10 renal 83.5% | ACHN renal 46.1% | CAKI-1 renal 37.1% | CCRF-CEM leukemia 18.6% | MOLT-4 leukemia 25.9% | SR leukemia 27.1% | OVCAR-8 ovarian 38.7% | OVCAR-5 ovarian 43.6% | OVCAR-4 ovarian 66.2% | SK-OV-3 ovarian 72.8% | IGROV1 ovarian 33.2% | HS 578T breast 35.6% | NCI/ADR-RES ovarian 10.1%

CN1C(=O)N(C)C2Nn3c(s/c(=C\c4ccccn4)c3=O)=NC21 (stereo not given)
inactive: SK-MEL-2 melanoma 102% | EKVX NSCLC 99.7% | SN12C renal 104% | UO-31 renal 88.1% | TK-10 renal 111% | ACHN renal 100% | A498 renal 105% | CCRF-CEM leukemia 102% | MOLT-4 leukemia 110% | SR leukemia 109% | RPMI-8226 leukemia 105% | OVCAR-8 ovarian 101% | OVCAR-5 ovarian 104% | OVCAR-4 ovarian 104% | SK-OV-3 ovarian 114% | IGROV1 ovarian 98.3% | OVCAR-3 ovarian 106% | HS 578T breast 113% | NCI/ADR-RES ovarian 103%

O=C1[C@H]2Cc3c([nH]c4ccccc34)[C@@H](c3c(Cl)cccc3Cl)N2C(=O)CN1C1CCN(Cc2ccccc2)CC1
inactive: SK-MEL-2 melanoma 114% | EKVX NSCLC 96.2% | SN12C renal 73.3% | UO-31 renal 75.9% | TK-10 renal 46.2% | ACHN renal 93% | A498 renal 102% | CCRF-CEM leukemia 21.7% | MOLT-4 leukemia 20% | SR leukemia 32.7% | RPMI-8226 leukemia 60.3% | OVCAR-8 ovarian 74.5% | OVCAR-5 ovarian 107% | OVCAR-4 ovarian 83.9% | SK-OV-3 ovarian 115% | IGROV1 ovarian 70.3% | OVCAR-3 ovarian 109% | HS 578T breast 87.6% | NCI/ADR-RES ovarian 92.8%
